DT40 TDP1 no CPT: qHTS for Inhibitors of human tyrosyl-DNA phosphodiesterase 1 (TDP1): qHTS in cells in absence of CPT; DT40 Tdp1-/- hTDP1 cells, no CPT, ATP luminescence, 48 h; Potency, µM (titrated, usually from 46.2 µM), inactives show at the top dose activity change, negative = growth inhibition, usual class: inhibitors; AID 686978, 2013; 15% of 420,000 active; further: potency means the concentration at half of the fitted maximal effect; nearly all actives have a fitted effect of over 55% in size
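Compound effects on proliferation are scored in DT40 Tdp1-/-;hTDP1 cells in the absence of CPT. ATP levels (CellTiter-Glo luminescence) are recorded after a ≥48 hr, 37 °C incubation.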
uPA surface inh: blocks generation of uPA at the cell surface; Potency, µM (doses to about 38.3 µM), for inactives: top-dose activity change, negative = inhibition, most hits filed as inhibitors; AID 540303; cell surface uPA generation assay, qHTS; 0.31% of 330,000 active; active means well fitted inhibition curve with a large enough effect; inconclusive means small, poorly fitted or top-dose-only effect; inactive means no such curve, though single readings can be large or run the other way; tested in mouse RAW 264.7 cells; further: potency means the concentration at half of the fitted maximal effect; nearly all actives have a fitted effect of over 55% in size
DT40 TDP1 CPT: DT40-hTDP1 cell growth loss with CPT; chicken DT40 Tdp1-/-;hTDP1 cells + 20 nM CPT, ATP luminescence, 48 h; Potency, µM (series often up to 46.2 µM), for inactives: at the top dose activity change, negative = growth inhibition, hits mostly inhibitors; 12% of 420,000 active; AID 686979; further: potency means the concentration at half of the fitted maximal effect; nearly all actives have a fitted effect of over 55% in size
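Chicken DT40 Tdp1-/- cells stably complemented with human TDP1 were seeded at 400 cells/well in medium containing 20 nM camptothecin, exposed to pin-transferred compounds, and grown at 37 °C for at least 48 hr. Viability was read as ATP luminescence.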
HT1080NT lethal: kills 2HG-producing HT-1080-NT fibrosarcoma cells; HT-1080-NT fibrosarcoma viability, CellTiter-Glo ATP luminescence, 48 h; Potency, µM (titrated, usually from 46.1 µM), for inactives: top-dose activity, negative = less viability, usual class: cytotoxic; 1.6% of 360,000 active; AID 686970;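 further: NT is the 2HG producing partner of a matched IDH1 knockdown line; potency means the concentration at half of the fitted maximal effect; 0% = DMSO-treated cells and -100% = media-only wells without cells; nearly all actives have a fitted effect of over 55% in size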
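Toxicity toward the 2HG-producing NT line was scored as %Activity, normalised to DMSO and no-cell wells, from CellTiter-Glo luminescence after 48 hours' treatment.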
IL1B secr inh: blocks inflammasome-driven IL-1 beta release; THP-1 LPS/ATP IL-1B secretion, AlphaLISA, 16 h; active compounds read low; activity change, % at 57.5 µM; 4.7% of 360,000 active; AID 743279; in the data active means activity change below about -50%; inconclusive means mostly about -30% to -49%
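Secreted IL-1B measured by AlphaLISA bead assay after 16 h compound exposure of THP-1 cells; compounds (final up to 57.5 uM) added 1 h before LPS (250 ng/mL) and ATP (1.25 mM) stimulation; lower signal means less secretion.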
HT1080 IDH1KD tx: HT-1080 IDH1 knockdown cell toxicity (counter line). HT-1080 IDH1 knockdown viability, ATP luminescence, 48 h. Potency, µM (highest dose often 46.1 µM), for the others: at the highest dose activity, negative = toxicity, actives largely listed as cytotoxic. 2% of 360,000 active;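 further: potency means the concentration at half of the fitted maximal effect; 0% = DMSO wells and -100% = cell-free medium wells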
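After a 2 h attachment period, IDH1KD HT-1080 cells took pin-transferred compound for 48 h at 37 °C; ATP-based luminescence after 10 min room-temperature reagent incubation reported viability.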
An asterisk follows results filed as active; u = inconclusive; x = no result shown; [ ] = another dose, or the depositor's remark. In the library only some 19% were active in any assay of this set; here they are far more common. Unless noted, the call rests on the fitted dose curve; in most records, active means well fitted curve in the direction sought with a large enough effect; inconclusive means small, poorly fitted or top-dose-only effect, or another doubt; inactive means no such curve, though single readings can be large; an effect the other way counts as inactive or inconclusive. Unless noted, on the % scale 0 is the no-effect control and ±100 the full control effect.

SMILES	DT40 TDP1 no CPT	uPA surface inh	DT40 TDP1 CPT	HT1080NT lethal	IL1B secr inh	HT1080 IDH1KD tx
CCN1/C(=C/C=C/c2oc3ccc(-c4ccccc4)cc3[n+]2CC)Oc2ccc(-c3ccccc3)cc21	0.073µM*	-15%	0.0073µM*	2.6µM*	-107*	0.92µM*
CC(C)C(c1nnnn1Cc1ccc(F)cc1)N1CCN(C2CCCCC2)CC1 (stereo not given)	u	2%	u	-3%	-7	0%
COC[C@H](NS(=O)(=O)c1ccc(Br)cc1F)[C@@H](O)c1ccccc1	u	x	u	0%	33	-3%
Cc1c(C(=O)OC2CCCCC2)[nH]c2c1C(=O)CC(c1ccccc1Cl)C2 (stereo not given)	2.1µM*	x	4.1µM*	x	x	x
COC(=O)c1ccc(Nc2nc(N3CCOCC3)nc(N3CCOCC3)n2)cc1	-24%	10%	u	-2%	x	0%
COc1ccc(-n2c(C)nnc2SCc2nc(-c3ccc(OC)c(OC)c3)no2)cc1	-23%	x	-24%	x	x	x
CC(C)(CNC(=O)c1cnn(-c2nccc(-c3cc4ccccc4o3)n2)c1C1CC1)N1CCOCC1	-4%	x	-8%[9.04 µM]	x	x	x
O=C(Nc1ncc(Cc2ccccc2Cl)s1)C1=NCCN1	u	-21%	21µM*	u	29	u
S=c1nccc(-c2ccc(Cl)cc2)[nH]1	21µM*	3%	u	14%	-7	4%
CC(C)c1ccc(NC(=O)C(c2ccc3c(c2)OCO3)N2CCCCC2)cc1 (stereo not given)	23µM*	-5%	18µM*	-10%	0	-8%
COc1cccc(C2CC(c3cccs3)=NN2C(=O)CSc2nc3c(cnn3-c3ccc(F)cc3)c(=O)[nH]2)c1OC (stereo not given)	23µM*	7%	23µM*	16%	-1	0%
CCn1c(SCC(=O)NCc2ccco2)nnc1-c1cccc(N(C)C)c1	u	x	-31%	x	x	x
CCOC(=O)c1sc(=NC(=O)c2ccc(OC)c(OC)c2)n(C)c1C	-25%	17%	-4%	11%	3	u
CC12CCC(C(=O)Nc3cccc(Cl)c3)(C(Br)C1=O)C2(C)C (stereo not given)	18µM*	-1%	u	-14%	14	-10%
Cc1nc2nc(SCC(=O)O)nn2c(C)c1Cc1ccccc1Cl	7%	23%	-18%	3%	-17	-5%
Cc1ccc(NC(=O)c2cccc3c2C(=O)N(C2CCCCC2)C3)cc1	21µM*	1%	u	u	u	u
CC(=O)c1ccc(C(=O)N2CCc3c([nH]c4ccccc34)C2c2ccccn2)s1 (stereo not given)	21µM*	-7%	u	u	-3	-17%
CCN(c1ccccc1)S(=O)(=O)c1ccc(C(=O)N2CCCC(C(F)(F)F)C2)cc1 (stereo not given)	23µM*	6%	8.2µM*	-4%	2	-8%
COc1ccnc(Oc2ccc(F)cc2)c1C(=O)N/C=N/OCc1cccc(F)c1	-36%	-3%	-8%	-4%	0	-4%
Cc1ccc2nc(N3CCN(C)CC3)c(C#N)cc2c1	-12%	-2%	-5%	0%	-10	1%
COc1ccccc1CN1CC(C(=O)NCCCCc2ccccn2)CCC1=O (stereo not given)	-21%	x	-5%	-2%	26	-4%
Cc1nn(CC(=O)NCCc2ccc(Cl)cc2)c(=O)c2cc3cc(F)ccc3n12	-1%	x	-4%	x	x	x
CC(C)N1CCC1(C)C(=O)Nc1nc2ccccc2[nH]1 (stereo not given)	7%	x	2%	0%	11	0%
CC(C)OC(=O)/C(C#N)=C/c1cn(C)c2ccccc12	-14%	2%	3%	-14%	-54*	-3%
CC(C)N1CC2(CC(c3ccccc3F)=NO2)CN1C(=O)c1ccc(C(C)(C)C)cc1 (stereo not given)	10µM*	x	23µM*	-7%	2	-9%
CC(=O)c1ccc(NC(=O)CN(C)S(=O)(=O)c2cccc3nsnc23)cc1	0%	x	-1%	x	x	x
COc1ccc(C2CC(=O)c3cc(-c4nc(-c5cccc(Cl)c5)cs4)c(=O)[nH]c3C2)cc1OC (stereo not given)	9.2µM*	x	u	x	x	x

Bioassay records (PubChem)
